Compound activity: PubChem, several laboratories
This is a sample that favours compounds with a hit; in the whole collection about 22% have one here.
CYP2C19 activ – human CYP2C19 activators, primary screen, biochemical, luminescence | recombinant CYP2C19, luciferin-H EGE luminescence; hits give high values; 0 = fully inhibited enzyme, 1 = untreated enzyme | activation factor at 5 µM | 96,000 tested, under 10 active | AID 1025, 2008;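 active = activation factor of at least 2 at 5 µM in the primary screen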;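 also: 0 = wells with 2.5 mM tranylcypromine and 1 = vehicle-only wells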
Target sequence (P33261 whole entry, looked up): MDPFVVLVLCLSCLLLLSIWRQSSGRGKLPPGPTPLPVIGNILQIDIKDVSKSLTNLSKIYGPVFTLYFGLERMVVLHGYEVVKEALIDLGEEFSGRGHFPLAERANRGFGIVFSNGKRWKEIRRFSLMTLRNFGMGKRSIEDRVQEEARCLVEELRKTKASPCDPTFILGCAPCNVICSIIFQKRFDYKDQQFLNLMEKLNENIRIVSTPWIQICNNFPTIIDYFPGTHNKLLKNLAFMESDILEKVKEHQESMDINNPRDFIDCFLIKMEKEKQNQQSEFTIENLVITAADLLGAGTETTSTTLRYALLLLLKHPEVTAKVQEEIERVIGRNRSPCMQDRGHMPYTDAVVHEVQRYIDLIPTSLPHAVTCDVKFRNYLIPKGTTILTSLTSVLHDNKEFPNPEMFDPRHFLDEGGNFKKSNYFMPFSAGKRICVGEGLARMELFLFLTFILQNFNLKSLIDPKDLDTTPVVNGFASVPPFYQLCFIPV
CYP2C9 inh – blockers of cytochrome P450 2C9 activity – biochemical, luminescence, ADME assay, primary screen; P11712; CYP2C9 Supersomes, luciferin-H conversion; inhibition, % at 5 µM; hit rate 20% among 96,000;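 active = blocking of liver enzyme CYP2C9 beyond about 50% at 5 µM, limit read from the data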
CYP2C19 inhib – blockers of cytochrome P450 2C19 activity – biochemical, luminescence, ADME assay, primary screen. P33261. AID 778, 2007. CYP2C19 Supersomes, luciferin-H EGE luminescence, 30 min. hit rate 21% among 96,000. inhibition, % at 5 µM;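 active = CYP2C19 inhibition above a set limit at 5 µM in the primary screen, cut at about 50% in these data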;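 also: plate controls were negative control wells for no effect and 2.5 mM tranylcypromine positive control for full effect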
Measles CPE – compounds protecting cells from measles virus cytopathic effect, primary screen, measles RdRp inhibitor project, single point, MLSMR library, absorbance; Measles virus-infected cells, CPE protection; protection (pct of control), % at 4 µM; hit rate 1.5% among 140,000; in the data active = protection mostly above about 24%, no sharp cut-off; inactive = mostly below about 26%
CYP2C9 activ – human CYP2C9 activators, primary screen, biochemical, luminescence; Cytochrome P450 2C9 (Homo sapiens), P11712; recombinant CYP2C9, luciferin-H conversion; hits give high values; factor 1 = untreated enzyme, 0 = blocked; activation factor at 5 µM; hit rate 1.4% among 96,000;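 active = activation factor of 2 or more for CYP2C9 at a 5 µM dose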;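 also: 0 = sulfaphenazole-blocked wells and 1 = vehicle-only wells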
* marks the source's active call; other numbers are inactive results; x = no result given.

SMILES | CYP2C19 activ | CYP2C9 inh | CYP2C19 inhib | Measles CPE | CYP2C9 activ
Cc1nonc1OCCNc1ccc([N+](=O)[O-])cc1 | x | x | x | 11.2 | x
O=C(CC1NC(=O)NC1=O)NC1(C(=O)NC2CCCCC2)CCCCC1 (configuration not stated) | 1.2 | -7.5 | -19.3 | 28.8 | 1.1
CSc1ccc(S(=O)(=O)N2CCN(Cc3ccc4c(c3)OCO4)CC2)cc1 | 0.7 | 42.1 | 26.1 | 12.4 | 0.6
Cc1cc(C(=O)CSc2nc(N)cc(N)n2)c(C)n1CCc1ccc(F)cc1 | 0.2 | 53.3* | 75.9* | 4.2 | 0.5
O=C(O)CSCCCC(=O)Nc1ccc(Br)cc1 | 1.1 | -8.6 | -11.9 | 14.8 | 1.1
O=C1CN(C(=O)c2ccc(Br)o2)C(c2ccccc2)c2cc(Cl)ccc2N1 (configuration not stated) | 0.1 | 100.3* | 85.6* | 28.7 | 0
O=C(Nc1ccc(F)cc1F)c1ccc(-n2cncn2)nc1 | 0 | 76.4* | 99.5* | 11.2 | 0.2
COc1cc(NC(=O)C2CCC(CNc3c(N4CCCCC4)c(=O)c3=O)CC2)cc(OC)c1 (configuration not stated) | 0.4 | 62.0* | 57.6* | 4.5 | 0.4
O=C(O)CCC(=O)Nc1cccc(C(=O)Nc2cccc(Cl)c2)c1 | 1.1 | -2.3 | -14.4 | 14.5 | 1
COc1cc(-c2nn3c(-c4ccccc4)nnc3s2)cc(OC)c1OC | 0.3 | 71.7* | 73.8* | 10.0 | 0.3
O=C(N/N=C/c1ccc(-c2ccc(S(=O)(=O)Nc3ncccn3)cc2)o1)c1cc2ccccc2cc1O | 0.7 | 80.9* | 30.3 | 14.9 | 0.2
CCN(CC)c1ccc2cc(C(=O)Nc3ccccn3)c(=O)oc2c1 | 0.5 | 56.7* | 45.3 | 13.4 | 0.4
CC12c3ccccc3C(c3ccccc31)C1C(=O)N(Cc3cccnc3)C(=O)[C@H]12 (some centres not stated) | x | x | x | 3.6 | x
Cc1cc(C)c2[nH]c(=O)c(CN(CC3CCCO3)C(=O)C3CCCO3)cc2c1 (configuration not stated) | 1 | -8.5 | -1.8 | 16.3 | 1.1
CCCCNC(=O)CCCn1c(=O)c2ccccc2n(CC(=O)NCCC2=CCCCC2)c1=O | 0.3 | 72.0* | 66.6* | 6.1 | 0.3
CCN(CC)S(=O)(=O)c1ccc(N=Nc2c(C)[nH]n(C(N)=S)c2=O)cc1 | x | x | x | 23.5 | x
O=C(c1ccccc1F)N(Cc1ccc2c(c1)OCO2)Cc1cc2cc3c(cc2n2nnnc12)OCO3 | 0.2 | 50.3* | 77.7* | 11.6 | 0.5
COc1ccc(OC)c(-c2csc(NC(=O)c3ccc(OCC4CCCO4)cc3)n2)c1 (configuration not stated) | x | x | x | 9.6 | x
Cn1cccc1-c1nc2ccc(NC(=O)c3cccs3)cc2[nH]1 | 0.3 | 78.5* | 72.8* | 15.4 | 0.2
COc1cccc(-c2cc(C(F)(F)F)nc(N3CCC(C)CC3)n2)c1 | 1 | 21.9 | -2.6 | 8.9 | 0.8
COc1ccc(N2C(=O)CC(N3CCC(O)(c4ccc(Br)cc4)CC3)C2=O)cc1 (configuration not stated) | 1 | 4.8 | -1.0 | 9.5 | 1
O=c1cc(-c2ccccc2)nc2nc(SCc3ccccc3)[nH]n12 | 1 | 89.9* | 0.7 | 12.5 | 0.1
CCOC(=O)CSc1nc2ccccc2c(=O)n1CCN1CCOCC1 | x | x | x | 1.1 | x
Cc1ccccc1-n1c(SCC(=O)c2c(N)n(C)c(=O)n(C)c2=O)nc2sc3c(c2c1=O)CCCC3 | x | x | x | 23.0 | x
COC(=O)COc1ccc2c(-c3ccc(OC)cc3)cc(=O)oc2c1 | 0.5 | 29.7 | 51.7* | 14.5 | 0.7
SMILES | CYP2C19 activ | CYP2C9 inh | CYP2C19 inhib | Measles CPE | CYP2C9 activ
O=c1c2cc(N3CCOCC3)ccc2[nH]c(=S)n1CCCN1CCCCCC1 | 0.9 | 38.5 | 5.7 | 4.9 | 0.6
Cc1cc(NC(=O)c2cc(-c3ccc4c(c3)OCO4)on2)n(-c2ccccc2)n1 | 0.8 | 11.5 | 19.9 | 12.0 | 0.9
O=C1CC(c2ccccc2)CC(O)=C1C=NCCN1CCN(C(=S)Nc2cccc(Cl)c2)CC1 (configuration not stated) | 0.3 | 47.2 | 72.3* | 9.0 | 0.5
COC(=O)c1ccccc1NC(=O)CN1CCC(n2nnc3cc(C)ccc32)CC1 | 0.8 | 24.6 | 25.0 | x | 0.8
COc1ccc(Cn2c(N)c(C#N)c3nc4ccccc4nc32)cc1OC | 0.1 | 66.9* | 90.4* | 14.4 | 0.3
N#CC1=C(N)Oc2n[nH]c(-c3ccc(F)cc3)c2C1c1cccnc1 (configuration not stated) | 0.3 | 54.9* | 69.7* | 15.4 | 0.5
O=C(c1ccccc1)c1ccc(Oc2ncccn2)cc1 | 0.4 | 21.3 | 62.6* | 18.1 | 0.8
CCn1c(SCC(=O)NCc2ccccc2)nnc1-c1c[nH]c2ccccc12 | 0.2 | 80.9* | 77.4* | 4.6 | 0.2
Cc1cccc(-c2nc3cc(NC(=O)C4CCCO4)ccc3o2)c1 (configuration not stated) | x | x | x | 10.9 | x
CCC1(C)Cc2c(sc3c2c(=O)n(-c2ccccc2)c(=O)n3C)CO1 (configuration not stated) | 0.8 | 12.8 | 22.9 | 21.2 | 0.9
CCOC(=O)Cc1nnc(NC(=O)C(CC)Sc2nnc3c4ccccc4n(C)c3n2)s1 (configuration not stated) | 0.5 | 94.1* | 48.5 | 5.8 | 0.1
CCOC(=O)C1=C(CSc2nc(-c3ccccc3)ccc2C#N)OC(N)=C(C#N)C1c1ccccc1 (configuration not stated) | 0.4 | 92.3* | 59.1* | 6.3 | 0.1
COc1cc(NC(=O)C2=C(N3CCOCC3)/C(=C\c3ccc(Cl)cc3Cl)CC2)cc(OC)c1OC | x | x | x | 2.6 | x
Cc1ccc(CNc2oc(COc3ccccc3Cl)nc2C#N)cc1 | 0.7 | 61.4* | 30.0 | 5.1 | 0.4
COc1ccccc1OCC(=O)Nc1ccc(S(=O)(=O)NC(C)=O)cc1 | 1.1 | 21.7 | -11.0 | 1.5 | 0.8
CCC(=O)Nc1cccc(NC(=O)CSc2nnc(C(C)C)n2CC)c1 | 1 | -1.1 | 4.3 | 10.6 | 1
COc1cc(/C=N/NC(N)=O)ccc1OCC(=O)Nc1ccc(C)c(C)c1 | x | x | x | 5.3 | x
C(=C\c1ccccc1)/CSc1nnc(-c2ccncc2)n1Cc1ccco1 | 0.1 | 35.7 | 88.7* | 2.1 | 0.6
COc1ccc(CCn2c(N)c(C(=O)NCc3ccco3)c3nc4ccccc4nc32)cc1 | x | x | x | 2.0 | x
O=C(Nc1cccc(C(F)(F)F)c1)c1ccc(Cn2cc(Br)cn2)o1 | 0.2 | 68.7* | 84.7* | 21.9 | 0.3
CCCCNC1=C(Br)C(=O)CC(C)(C)C1 | 0.2 | 2.4 | 82.5* | 10.8 | 1
O=S1(=O)CC(N2CCCCC2)C(N2CCCCC2)C1 (configuration not stated) | 1 | 4.1 | -0.5 | 5.8 | 1
O=C(NC(=O)N1CCN(c2ccccc2F)CC1)c1ccccc1 | 0.4 | 35.2 | 60.3* | 2.7 | 0.6
O=C1OCCC1Sc1nnc(-c2ccco2)o1 (configuration not stated) | x | x | x | 10.8 | x
COc1ccccc1NS(=O)(=O)CC12CCC(CC1=O)C2(C)C (configuration not stated) | 0.2 | -86.8 | 77.1* | 1.3 | 1.9
COc1ccc(NCC(=O)N/N=C/c2c(C)nn(Cc3ccccc3)c2Cl)cc1 | x | x | x | 5.8 | x
COC(=O)c1c(C)oc2ccc(N(C(=O)c3ccncc3)S(=O)(=O)c3ccc(C)cc3C)cc12 | x | x | x | 11.2 | x
COc1ccccc1C1C(C(N)=O)=C(C)Nc2nc(-c3ccccc3Cl)nn21 (configuration not stated) | 0.7 | -7.8 | 26.5 | 21.1 | 1.1
